Assay in all cases: NCI-60 one-dose screen, 48 h (100 = growth as untreated, 0 = no growth, -100 = all killed)
One assay has as its system HCT-15 colon. As to conditions: 10 µM unless noted.
Another assay deals with HT29 colon. As to conditions: 10 µM unless noted.
Another assay has as its system SNB-75 CNS. The settings on record: 10 µM unless noted.
The next assay deals with SNB-19 CNS. As to conditions: 10 µM unless noted.
The subject of the next assay is U251 CNS. As to conditions: 10 µM unless noted.
The test system of the next assay is PC-3 prostate. The settings on record: 10 µM unless noted.
A further assay deals with SK-MEL-5 melanoma. As to conditions: 10 µM unless noted.
The next assay deals with UACC-62 melanoma. The settings on record: 10 µM unless noted.
In a further assay the test system is LOX IMVI melanoma. The settings on record: 10 µM unless noted.
Another assay concerns SK-MEL-28 melanoma. The settings on record: 10 µM unless noted.
The test system of the next assay is SK-MEL-2 melanoma. The settings on record: 10 µM unless noted.
The test system of another assay is SN12C renal. The settings on record: 10 µM unless noted.
In a further assay the test system is UO-31 renal. As to conditions: 10 µM unless noted.
The test system of another assay is TK-10 renal. The settings on record: 10 µM unless noted.
For the next assay, the system named is ACHN renal. As to conditions: 10 µM unless noted.
A further assay deals with A498 renal. The settings on record: 10 µM unless noted.
The next assay relates to CCRF-CEM leukemia. The settings on record: 10 µM.
For another assay, the system named is MOLT-4 leukemia. The settings on record: 10 µM unless noted.
In another assay the test system is CAKI-1 renal. The settings on record: 10 µM unless noted.
Another assay has as its system EKVX NSCLC. As to conditions: 10 µM.

We go through nine compounds from PubChem BioAssay (NCI).

The panel holds about 83,000 compounds, 20% with a hit somewhere; the sample as a whole holds those more often.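 Plates (96-well) were seeded with cells, treated with compound at one concentration, and incubated for 48 hours before percent growth was determined.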 Values without a mark were called inactive. Calls of active or inactive are those of the source. The calls were made as follows: active = growth percent below 10; inactive = the rest.

As for `CC(=O)O.[In]`, the growth with HCT-15 colon is 109%; in the assay with HT29 colon, 105%; in the assay on SNB-75 CNS, 90.6%; with SNB-19 CNS, 109%; in the assay on U251 CNS, 98.8%; in the assay with PC-3 prostate, 99.7%. Moreover, the growth in the assay on SK-MEL-5 melanoma was 95.2%; with UACC-62 melanoma, 102%; in the assay on LOX IMVI melanoma, 35.3%; with SK-MEL-28 melanoma, 112%; in the assay on SK-MEL-2 melanoma, 98.4%; in the assay on SN12C renal, 109%. Moreover, the growth in the assay on UO-31 renal is 88.4%; in the assay with TK-10 renal, 100%; in the assay with ACHN renal, 104%; in the assay with A498 renal, 112%; in the assay on CCRF-CEM leukemia, 85.4%; in the assay on MOLT-4 leukemia it was 99.9%.

Consider `CN(C)CCOC(=O)C(C)(C)C`, for which the growth with HCT-15 colon was 101%; in the assay with HT29 colon it was 99.7%; in the assay on SNB-75 CNS, 100%; in the assay with SNB-19 CNS it was 99.4%; in the assay with U251 CNS it was 102%; in the assay on PC-3 prostate, 93.6%. Further, the growth in the assay with SK-MEL-5 melanoma is 105%; in the assay on UACC-62 melanoma, 93.3%; in the assay on LOX IMVI melanoma it was 105%; in the assay with SK-MEL-28 melanoma, 26%; in the assay with SK-MEL-2 melanoma, 103%; with SN12C renal, 102%. The growth in the assay with UO-31 renal is 89.9%; in the assay with TK-10 renal it was 102%; in the assay with ACHN renal it was 98.1%; in the assay on CAKI-1 renal, 105%; with A498 renal, 103%; in the assay with MOLT-4 leukemia, 95.9%.

Take `CC(C)OCC1CO1` (stereo not given): the growth in the assay on HCT-15 colon was 100%; in the assay on HT29 colon, 103%; in the assay with SNB-75 CNS, 92.7%; with SNB-19 CNS, 99.7%; with U251 CNS it was 102%; with PC-3 prostate it was 106%. The growth with SK-MEL-5 melanoma is 108%; in the assay on UACC-62 melanoma, 98.9%; in the assay with LOX IMVI melanoma it was 113%; in the assay with SK-MEL-28 melanoma, 110%; in the assay on SK-MEL-2 melanoma, 123%; in the assay with SN12C renal it was 109%. For the same compound, the growth is 95.8% with UO-31 renal; 107% in the assay with TK-10 renal; 98.7% in the assay with ACHN renal; 97.9% in the assay on CAKI-1 renal; 117% in the assay on A498 renal; 110% in the assay with MOLT-4 leukemia.

As for `CC(Br)c1nc2ccccc2cc1C(N)=O` (stereo not given), the growth in the assay on HCT-15 colon is 98.9%; in the assay with HT29 colon, 105%; in the assay with SNB-75 CNS it was 88.3%; in the assay on SNB-19 CNS, 105%; in the assay with U251 CNS, 97.9%; in the assay on PC-3 prostate, 103%. The growth in the assay on SK-MEL-5 melanoma is 104%; in the assay with UACC-62 melanoma it was 93.7%; in the assay on LOX IMVI melanoma, 85.6%; with SK-MEL-28 melanoma, 107%; in the assay on SK-MEL-2 melanoma it was 110%; in the assay on SN12C renal, 90.5%. Besides, the growth in the assay with UO-31 renal was 92.6%; in the assay with TK-10 renal, 96.8%; in the assay with ACHN renal it was 109%; in the assay on A498 renal it was 94.7%; in the assay on CCRF-CEM leukemia it was 84.5%; with MOLT-4 leukemia it was 86.4%.

Turning to `CC(CCN1CCN(CCC(C)CC(C)(C)C)C1CC(C)CC(C)(C)C)CC(C)(C)C` (stereo not given), the growth is 87.5% with HCT-15 colon; 39.4% with HT29 colon; 80.7% with SNB-75 CNS; 102% in the assay with SNB-19 CNS; 91.6% in the assay on U251 CNS; 56.7% in the assay on PC-3 prostate. In addition, the growth is 108% in the assay with SK-MEL-5 melanoma; 103% in the assay on UACC-62 melanoma; 81.8% with LOX IMVI melanoma; 105% in the assay with SK-MEL-28 melanoma; 82.6% with EKVX NSCLC; 91.2% with SN12C renal. For the same compound, the growth was 66.2% in the assay on UO-31 renal; 85.2% with TK-10 renal; 90.4% in the assay with ACHN renal; 96.4% with CAKI-1 renal; 112% in the assay on A498 renal; 83.1% in the assay on CCRF-CEM leukemia. Besides, in the assay with MOLT-4 leukemia, the growth is 88.7%.

`CCCCCCCCCc1cc[n+](CC(=O)c2ccc([N+](=O)[O-])cc2)cc1`: the growth was -18.2% (active) in the assay with HCT-15 colon; -52.1% (active) in the assay with HT29 colon; 23.9% with SNB-75 CNS; 13.8% with SNB-19 CNS; 8.48% (active) in the assay on U251 CNS; -0.775% (active) in the assay on PC-3 prostate. For the same compound, the growth is -77.8% (active) in the assay on SK-MEL-5 melanoma; -6.32% (active) in the assay on UACC-62 melanoma; -77.2% (active) with LOX IMVI melanoma; 12.3% with SK-MEL-28 melanoma; 11.1% in the assay on EKVX NSCLC; -2.2% (active) in the assay on SN12C renal. Moreover, the growth was 35% in the assay with UO-31 renal; 48.4% with TK-10 renal; 48.1% in the assay with ACHN renal; 74.9% in the assay with CAKI-1 renal; 1.62% (active) in the assay with MOLT-4 leukemia.

`COC(=O)[C@H](Cc1cn(C)cn1)NC(=O)[C@H](Cc1c[nH]c2ccccc12)NC(=O)Nc1cc(C(F)(F)F)cc(C(F)(F)F)c1`: the growth in the assay on HCT-15 colon was 27.7% [100 µM]; with HT29 colon, -84.2% [100 µM] (active); in the assay with SNB-75 CNS it was -85.5% [100 µM] (active); with SNB-19 CNS, -91% [100 µM] (active); with U251 CNS, -89.5% [100 µM] (active); with PC-3 prostate it was -89.4% [100 µM] (active). For the same compound, the growth is -51.3% [100 µM] (active) in the assay on SK-MEL-5 melanoma; -92.9% [100 µM] (active) in the assay with UACC-62 melanoma; -83.5% [100 µM] (active) with LOX IMVI melanoma; -80.3% [100 µM] (active) in the assay on SK-MEL-28 melanoma; -82.6% [100 µM] (active) in the assay on SK-MEL-2 melanoma; 22.5% [100 µM] in the assay with UO-31 renal. For the same compound, the growth in the assay with TK-10 renal was -66.2% [100 µM] (active); with ACHN renal, -38% [100 µM] (active); in the assay with A498 renal, -35.8% [100 µM] (active); in the assay with MOLT-4 leukemia, -45.8% [100 µM] (active).

For `CCCC(=O)NNc1[nH]c(-c2ccc(OC)cc2)cc1C(=O)OCC`, the growth with HCT-15 colon is 100%; in the assay on HT29 colon it was 110%; with SNB-75 CNS, 122%; in the assay on SNB-19 CNS, 108%; in the assay with U251 CNS, 104%; in the assay with PC-3 prostate it was 106%. Besides, the growth in the assay on SK-MEL-5 melanoma was 111%; in the assay with UACC-62 melanoma, 99.6%; in the assay with LOX IMVI melanoma, 103%; with SK-MEL-28 melanoma, 120%; with EKVX NSCLC it was 108%; in the assay on SN12C renal, 110%. Moreover, the growth in the assay on UO-31 renal was 85.8%; in the assay on TK-10 renal, -16.1% (active); in the assay on ACHN renal, 73.1%; with CAKI-1 renal, 91.1%; in the assay on CCRF-CEM leukemia, 5.87% (active); in the assay on MOLT-4 leukemia, 3.23% (active).

For `O=C(N/N=C/c1coc2ccccc2c1=O)c1cc2oc(-c3ccccc3)cc2[nH]1`, the growth with HCT-15 colon is 100%; with HT29 colon, 107%; in the assay on SNB-75 CNS, 83.8%; with SNB-19 CNS, 92.9%; in the assay on U251 CNS, 97.9%; with PC-3 prostate it was 72.1%. The growth with SK-MEL-5 melanoma is 84%; in the assay on UACC-62 melanoma it was 94.6%; in the assay with LOX IMVI melanoma, 98.4%; in the assay on SK-MEL-28 melanoma, 91.9%; in the assay on EKVX NSCLC it was 90.5%; with SN12C renal, 120%. Further, the growth was 86.2% in the assay with UO-31 renal; 143% with TK-10 renal; 106% with ACHN renal; 95.3% in the assay with CAKI-1 renal; 101% in the assay with A498 renal; 103% in the assay with CCRF-CEM leukemia.
